Experimental findings from publication PMC4336329 (PLoS ONE, 2015) are described below.

In all, about 310,000 compounds went through this assay and about 14,000 (4.5%) showed an effect of 50% or more. Effects have a minus sign here. Shown is part of a subset that was picked to be rich in strong results.
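Further: peak tail current of the secondary pulse compared with the same well before compound.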

In this assay the target is human ether-à-go-go-related gene (hERG) potassium channel (human, UniProt Q12809). Kind of assay: primary screen, population patch clamp on CHO cells stably expressing hERG; higher = less effect of the substance.
Chain of human ether-à-go-go-related gene (hERG) potassium channel (Q12809 whole entry, looked up): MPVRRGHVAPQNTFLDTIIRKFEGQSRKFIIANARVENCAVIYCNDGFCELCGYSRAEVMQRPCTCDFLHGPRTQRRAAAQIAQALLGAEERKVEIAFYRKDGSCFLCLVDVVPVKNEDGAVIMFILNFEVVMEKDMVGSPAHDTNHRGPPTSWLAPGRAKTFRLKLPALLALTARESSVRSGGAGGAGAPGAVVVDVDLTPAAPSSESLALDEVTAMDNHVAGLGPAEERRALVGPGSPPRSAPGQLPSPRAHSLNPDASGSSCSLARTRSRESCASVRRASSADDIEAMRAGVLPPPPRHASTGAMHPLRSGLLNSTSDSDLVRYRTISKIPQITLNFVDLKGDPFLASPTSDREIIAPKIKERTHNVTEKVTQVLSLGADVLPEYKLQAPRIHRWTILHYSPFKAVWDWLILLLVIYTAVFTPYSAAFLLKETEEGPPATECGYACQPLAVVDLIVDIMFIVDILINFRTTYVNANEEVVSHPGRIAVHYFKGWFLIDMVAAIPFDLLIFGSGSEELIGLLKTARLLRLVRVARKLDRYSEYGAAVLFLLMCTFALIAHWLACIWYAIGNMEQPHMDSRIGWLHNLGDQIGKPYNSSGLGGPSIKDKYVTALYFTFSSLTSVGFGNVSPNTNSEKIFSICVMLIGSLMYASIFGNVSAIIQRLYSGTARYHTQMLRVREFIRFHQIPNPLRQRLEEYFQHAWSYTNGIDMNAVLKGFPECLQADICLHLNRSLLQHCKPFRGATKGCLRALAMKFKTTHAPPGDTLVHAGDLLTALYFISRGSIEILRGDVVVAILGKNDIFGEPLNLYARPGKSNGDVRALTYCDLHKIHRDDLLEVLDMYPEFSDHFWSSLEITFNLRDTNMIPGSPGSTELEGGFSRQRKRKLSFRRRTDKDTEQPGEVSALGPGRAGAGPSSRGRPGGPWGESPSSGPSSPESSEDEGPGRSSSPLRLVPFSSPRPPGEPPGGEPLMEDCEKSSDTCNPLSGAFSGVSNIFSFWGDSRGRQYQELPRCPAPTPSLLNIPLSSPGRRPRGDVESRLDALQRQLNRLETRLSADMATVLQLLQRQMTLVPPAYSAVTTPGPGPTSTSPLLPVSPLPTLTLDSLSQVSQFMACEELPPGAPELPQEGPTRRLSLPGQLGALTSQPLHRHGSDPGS
Turning to `COc1ccc(Oc2c(C)oc3c(CN(C)C)c(O)ccc3c2=O)cc1`, the “hERG current change (%, negative = inhibition) at 10uM” value was -1.88%.
Consider `CCOc1ccc2c(c1)C(N(CCN1CCOCC1)C(=S)Nc1ccccc1OC)CC(C)(C)O2` (stereo not shown), for which the “hERG current change (%, negative = inhibition) at 10uM” value is recorded as -24.9%.
In the case of `CN(CCOc1ccccc1)C(=O)c1cc([N+](=O)[O-])cc([N+](=O)[O-])c1` it was -56.9%.
In the case of `CCOc1ccc(NC(=O)Nc2cc(-c3ccccc3)sc2C(=O)OC)cc1` it was -4.41%.
In the case of `COCCN(Cc1cc2cc3c(cc2nc1Cl)OCO3)C(=O)Nc1ccccc1OC` it was 16.3%.
As for `CCN(c1ccccc1)S(=O)(=O)c1ccc(Cl)c(C(=O)N(CC2CCCO2)C2CCS(=O)(=O)C2)c1` (stereo not shown), the “hERG current change (%, negative = inhibition) at 10uM” value was -5.04%.
The value for `CC(C)c1ccc2nc(NC(=O)C3CC3)sc2c1` was -55%.
The value for `O=C(Nc1cc(C(F)(F)F)ccc1N1CCOCC1)c1cnccn1` was -2.15%.
The value for `Brc1cccc(-c2nnc3n2CCC3)c1` was 2.98%; that for `CCOc1ccc(C(=O)Nc2cccc(C)n2)cc1` was 0.201%; that for `O=C(CN1C(=O)NC2(CCc3ccccc32)C1=O)NCC(F)(F)F` (stereo not shown) was 2.18%.
`C=CCn1c2ccccc2c(=O)c2cc(C#Cc3ccccn3)ccc21`: the “hERG current change (%, negative = inhibition) at 10uM” value was -0.113%.
In the case of `CC(C)c1ccc(NC(=O)C(c2ccc3c(c2)OCO3)N2CCN(C(=O)c3ccco3)CC2)cc1` (stereo not shown) it was -25%.
As for `CC1=CC(=C(C#N)c2nc3ccccc3s2)C=C(C)N1c1ccc(F)cc1F`, the “hERG current change (%, negative = inhibition) at 10uM” value is given as 13.3%.
In the case of `Cc1ccc(NC(=O)CSc2nnc(-c3ccco3)c(-c3ccco3)n2)cc1` it was -64.9%.
In the case of `Brc1ccc(CSc2ccc3nnc(-c4ccccn4)n3n2)cc1` it was -67.1%; in that of `O=C(NCCCN1CCCC1=O)c1cccc(C(F)(F)F)c1`, -3%.
The value for `O=[N+]([O-])c1ccc(CN2CCN(c3ncccn3)CC2)cc1` was -32.2%.
As for `COc1cc(C)c(Br)cc1S(=O)(=O)NCc1ccccc1`, the “hERG current change (%, negative = inhibition) at 10uM” value is given as 12.9%.
With `c1ccc2c(CSc3nnc(-c4ccncc4)o3)cccc2c1`, the “hERG current change (%, negative = inhibition) at 10uM” value is -12.8%.
In the case of `O=C(CN1CCCC1)Nc1ccc(F)cc1` it was 23.3%; in that of `Cl.OC(COCc1ccccc1)CN1CCc2ccccc2C1` (stereo not shown), -25.7%.
The value for `CCCCN(CCCC)CCCNC(=O)C12CN(Cc3ccccc3)CC1C(c1cccc([N+](=O)[O-])c1)=NO2` (stereo not shown) was -80.6%; that for `CCOC(=O)C1(CCCc2ccccc2)CCN(S(C)(=O)=O)CC1` was -8.15%.
Take `COc1cc(Nc2ccc(S(=O)(=O)N3CCN(C)CC3)cc2[N+](=O)[O-])cc(OC)c1`: the “hERG current change (%, negative = inhibition) at 10uM” value worked out at -28.6%.
For the molecule `CCn1nc(C)cc1C(=O)N1CCCC(N2CCN(c3cccc(Cl)c3)CC2)C1` (stereo not shown), the “hERG current change (%, negative = inhibition) at 10uM” value is -35%.
In the case of `O=C(N/N=C/c1ccc(Br)s1)c1cccc([N+](=O)[O-])c1` it was 12.2%; in that of `CN(C(=O)COC(=O)CCC(=O)c1ccccc1)c1c(N)n(Cc2ccccc2)c(=O)[nH]c1=O`, 14.1%; in that of `CCOC(=O)C1C(=O)NC(N2CCN(c3ccccc3)CC2)=NC1c1ccco1` (stereo not shown), -5.81%.
The value for `CCc1ccccc1NC(=O)C(Cc1cccc(OC)c1OC)c1nn[nH]n1` (stereo not shown) was 7.41%; that for `Cl.Oc1cccc(Nc2nc(NCC3CCCO3)c3ccccc3n2)c1` (stereo not shown) was -61.4%.
The value for `COCCN(C(=O)CCC(=O)Nc1nccs1)C(C(=O)NC(C)(C)C)c1ccc(C)cc1` (stereo not shown) was 5.03%; that for `O=C(NC(=S)NCCN1CCOCC1)c1ccc(F)cc1` was -4.01%; that for `CCN(CC)c1ccc(/C=N/N2CCN(c3ccccc3OC)CC2)cc1` was 14.4%.
For `COCc1cc(=O)n2[nH]cc(-c3ccccc3)c2n1`, the “hERG current change (%, negative = inhibition) at 10uM” value is 9.45%.
In the case of `Cc1cccc2sc(N(CCCN(C)C)C(=O)CCS(=O)(=O)c3ccccc3)nc12` it was -35%.
In the case of `COc1ccc(S(=O)(=O)N2CCCC(C(F)(F)F)C2)cc1` (stereo not shown) it was 10.2%; in that of `COc1ccc2oc(C(=O)N(C)Cc3ccc(OC(F)F)cc3)c(C)c2c1`, -53.8%.
The value for `CCN(CC(=O)NCc1cccs1)C(=O)c1ccc(-c2ccccc2F)o1` was -71.6%; that for `CN(/N=C/c1ccccc1O)C(=S)c1ccccc1` was -3.8%.
With `O=C(Cn1ncc(N2CCCC2)c(Cl)c1=O)c1ccc(Cl)cc1`, the “hERG current change (%, negative = inhibition) at 10uM” value is on record as -21.2%.
In the case of `CC(C)(C)c1nc2ccc([N+](=O)[O-])cc2[nH]1` it was -77.7%.
In the case of `Cc1ccc(Nc2nnc(SCC(=O)NC3CC3)s2)cc1` it was 9.41%.
